Data from PubChem BioAssay (NCI).
About 83,000 compounds went through this panel and 20% of them were active in at least one assay; those are over-represented in the sample as a whole.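 Single-concentration screen, 48 h exposure, 96-well plates. Endpoint: percent growth. Below 10 = active.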 Active and inactive are the calls of the source.

Legend:
Experiment in all cases: NCI-60 one-dose screen, 48 h (100 = growth as untreated, 0 = no growth, -100 = all killed)
[1] = system: SK-MEL-2 melanoma; details: 10 µM unless noted
[2] = system: SN12C renal; details: 10 µM unless noted
[3] = system: UO-31 renal; details: 10 µM unless noted
[4] = system: TK-10 renal; details: 10 µM unless noted
[5] = system: ACHN renal; details: 10 µM unless noted
[6] = system: CAKI-1 renal; details: 10 µM unless noted
[7] = system: A498 renal; details: 10 µM unless noted
[8] = system: MOLT-4 leukemia; details: 10 µM unless noted
[9] = system: SR leukemia; details: 10 µM unless noted
[10] = system: RPMI-8226 leukemia; details: 10 µM unless noted
[11] = system: OVCAR-8 ovarian; details: 10 µM unless noted
[12] = system: OVCAR-5 ovarian; details: 10 µM unless noted
[13] = system: OVCAR-4 ovarian; details: 10 µM unless noted
[14] = system: SK-OV-3 ovarian; details: 10 µM unless noted
[15] = system: IGROV1 ovarian; details: 10 µM unless noted
[16] = system: OVCAR-3 ovarian; details: 10 µM unless noted
[17] = system: HS 578T breast; details: 10 µM unless noted
[18] = system: NCI/ADR-RES ovarian; details: 10 µM unless noted
[19] = system: CCRF-CEM leukemia; details: 10 µM

Measured: growth

BrCCCOc1ccc(Oc2ccc(OCCCBr)cc2)cc1
inactive: [1] 97.4% | [2] 95.3% | [3] 105% | [4] 108% | [5] 120% | [6] 112% | [7] 99.4% | [8] 96.4% | [9] 93.8% | [10] 98% | [11] 94.6% | [12] 122% | [13] 99% | [14] 123% | [15] 97.7% | [16] 123% | [17] 92.8% | [18] 110%

N=C(c1ccccc1)N(Cc1ccccc1)Cc1ccccc1
inactive: [1] 85.4% | [2] 98.8% | [3] 72.6% | [4] 106% | [5] 93.7% | [6] 89.8% | [7] 96% | [8] 86.3% | [9] 64.8% | [10] 94.4% | [11] 97.9% | [12] 86.3% | [13] 84.9% | [14] 98.1% | [15] 67% | [16] 110% | [17] 113% | [18] 99.8%

COc1ccc(-c2nnc(SCC(=O)Nc3ccc(C(=O)/C=C/c4cc(OC)c(OC)c(OC)c4)cc3)n2-c2ccccc2)cc1OC
active: [1] -26.1% [100 µM] | [4] -42.5% [100 µM] | [6] 1.67% [100 µM] | [7] -69.7% [100 µM] | [13] -49% [100 µM] | [14] -54.7% [100 µM] | [15] -36.1% [100 µM] | [16] -37% [100 µM] | [17] 4.23% [100 µM]
inactive: [2] 31.8% [100 µM] | [3] 67.5% [100 µM] | [8] 44.5% [100 µM] | [9] 75% [100 µM] | [10] 16.7% [100 µM] | [11] 15.9% [100 µM] | [12] 19.2% [100 µM] | [18] 46% [100 µM]

CCC(C)CC(N)O (configuration not stated)
inactive: [1] 128% | [2] 109% | [3] 101% | [4] 99% | [6] 110% | [7] 109% | [19] 115% | [8] 106% | [9] 105% | [10] 111% | [11] 107% | [12] 99.9% | [13] 109% | [14] 111% | [15] 118% | [16] 110% | [18] 109%

COC(=O)c1c[n+]([O-])ccc1OC
inactive: [1] 117% | [2] 98.2% | [3] 85.2% | [4] 102% | [5] 108% | [6] 97.2% | [7] 111% | [10] 111% | [11] 110% | [12] 117% | [13] 123% | [14] 106% | [15] 107% | [16] 113% | [17] 109% | [18] 105%
active: [8] -47.4%

CN(CCC#N)c1ccc(/C=C(\C#N)c2cccc(C(F)(F)F)c2)cc1
inactive: [1] 51% | [2] 72.1% | [3] 53.4% | [4] 69.3% | [5] 76.1% | [6] 49.8% | [7] 74.1% | [10] 57.4% | [11] 76.1% | [12] 76.9% | [13] 68.3% | [14] 98.1% | [15] 65.7% | [16] 69.4% | [17] 89.2% | [18] 40.3%

NC(CSC(c1ccccc1)(c1ccccc1)c1ccccc1)C(=O)NCC(=O)O (configuration not stated)
inactive: [1] 38.3% | [2] 70.7% | [3] 84.4% | [4] 98.8% | [7] 65% | [19] 53.5% | [8] 83.7% | [9] 34.1% | [10] 49.3% | [11] 70.7% | [12] 94.7% | [13] 100% | [14] 35% | [15] 72.6% | [16] 98% | [18] 108%

CC1CCCCC[N+]12CCCC2 (configuration not stated)
inactive: [1] 101% | [2] 101% | [3] 88.8% | [4] 100% | [6] 98.7% | [7] 109% | [8] 99.2% | [10] 100% | [11] 101% | [12] 106% | [13] 113% | [14] 98.1% | [15] 102% | [16] 116% | [17] 112% | [18] 111%

O=C(O)COc1ccc([N+](=O)[O-])cc1Cl
inactive: [1] 107% | [2] 88.7% | [3] 105% | [4] 103% | [5] 102% | [7] 115% | [19] 88.8% | [8] 99.2% | [9] 97.6% | [10] 94.2% | [11] 110% | [12] 102% | [13] 106% | [14] 98.7% | [15] 100% | [16] 123% | [18] 107%
